The text below walks through data of a collection of fitness landscapes (doi:10.1126/science.1257360).

First the molecules themselves.
B1: PhoQ; a variant is named by its letters at X, in order, P23837 (parent)
chain: MKKLLRLFFPLSLRVRFLLATAAVVLVLSLAYGMVALIGYSVSFDKTTFRLLRGESNLFYTLAKWENNKLHVELPENIDKQSPTMTLIYDENGQLLWAQRDVPWLMKMIQPDWLKSNGFHEIEADVNDTSLLLSGDHSIQQQLQEVREDDDDAEMTHSVAVNVYPATSRMPKLTIVVVDTIPVELKSSYMVWSWFIYVLSANLLLVIPLLWVAAWWSLRPIEALAKEVRELEEHNRELLNPATTRELTSLVRNLNRLLKSERERYDKYRTTLTDLTHSLKTPLXXLQXXLRSLRSEKMSVSDAEPVMLEQISRISQQIGYYLHRASMRGGTLLSRELHPVAPLLDNLTSALNKVYQRKGVNISLDISPEISFVGEQNDFVEVMGNVLDNACKYCLEFVEISARQTDEHLYIVVEDDGPGIPLSKREVIFDRGQRVDTLRPGQGVGLAVAREITEQYEGKIVAGESMLGGARMEVIFGRQHSAPKDE

In all, about 140,000 sequences were measured (“enrichment ratio after two sorts for PhoP signalling”: median about 0, highest 2% from about 11 on). Shown is part of a subset that was picked to be rich in the highest values. Some results are limits rather than exact numbers.

The variants in this assay derive from B1. Description: enrichment ratio after two sorts for PhoP signalling (ratio (wild type AVST 3.29)); higher = more functional. Conditions: with PhoP (E. coli).
Regarding TKFT, the enrichment ratio is not above 0.25.
The figure for TKAT is 14.5; for TKQT it is 11.7; for TKLT it is 15.3.
For the variant KKLT, the enrichment ratio was not above 0.25.
Regarding TKKT, the enrichment ratio is not above 0.25.
The figure for TKPT is not above 0.25.
The same measure for KSQT: not above 0.25; for KAQT: not above 0.25; for TDYD: not above 0.25.
For WDAF, the enrichment ratio was not above 0.25.
With MRHT, the enrichment ratio was 0.477.
The same measure for TEHT: 27.2.
Turning to YYHT, the enrichment ratio was not above 0.25.
As to MMHT, the enrichment ratio was not above 0.25.
QEHT: the enrichment ratio was 9.94.
The same measure for MLHT: 11.5; for KLHT: not above 0.25; for MEHT: 24.2.
The figure for NEHT is not above 0.25; for NWHY it is not above 0.25; for TYIE it is not above 0.25.
The same measure for DLWY: not above 0.25.
As for KLWE, the enrichment ratio is not above 0.25.
The figure for KHER is not above 0.25; for TVFL it is not above 0.25.
For LIMQ, the enrichment ratio is not above 0.25.
The same measure for NNDM: not above 0.25; for FCHM: not above 0.25; for ATSV: 12.7.
The figure for YTSV is not above 0.25; for TTSV it is 15.8; for YDSV it is not above 0.25.
The figure for STSV is 9.12; for KQSV it is not above 0.25; for SWRT it is not above 0.25.
Take RRQV: the enrichment ratio was not above 0.25.
VWEC: the enrichment ratio is not above 0.25.
The same measure for TETI: 17.3; for TETD: 2.04; for TETA: not above 0.25.
On to TEPM, for which the enrichment ratio is not above 0.25.
With TETM, the enrichment ratio stood at 22.4.
For the variant TETE, the enrichment ratio was determined as 18.8.
The same measure for TETK: not above 0.25; for TETR: not above 0.25; for METE: not above 0.25.
The same measure for QETE: not above 0.25; for TETS: 13.7.
Regarding RPDP, the enrichment ratio was not above 0.25.
Turning to MVRG, the enrichment ratio was not above 0.25.
The figure for NTNY is not above 0.25; for LYEH it is not above 0.25; for IGTK it is not above 0.25.
The same measure for WQPW: not above 0.25; for PICS: not above 0.25; for DNDH: not above 0.25.
The same measure for WQRE: not above 0.25; for LRQP: not above 0.25; for HPHL: not above 0.25.
On to GFYA, for which the enrichment ratio was not above 0.25.
The figure for DGSI is not above 0.25; for GYWI it is not above 0.25.
The same measure for IGSE: not above 0.25; for TETG: 35.8.
Turning to METG, the enrichment ratio is 4.62.
The figure for QETG is not above 0.25; for SFGG it is not above 0.25.
As for PIPY, the enrichment ratio is not above 0.25.
With KIVE, the enrichment ratio is not above 0.25.
As to EFFM, the enrichment ratio is not above 0.25.
In the case of SNSN, the enrichment ratio turned out to be 12.5.
In the case of SQSN, the enrichment ratio turned out to be 7.46.
Consider SSSN, for which the enrichment ratio amounted to 12.1.
The same measure for SCSN: 12.3; for KQSN: not above 0.25; for STSN: 11.3.
SDSN: the enrichment ratio is not above 0.25.
Regarding SLSN, the enrichment ratio is 8.45.
Consider NSSN, for which the enrichment ratio was not above 0.25.
Take SRSN: the enrichment ratio was not above 0.25.
On to KSSN, for which the enrichment ratio is not above 0.25.
For the variant YTSN, the enrichment ratio was not above 0.25.
The figure for DMGM is not above 0.25; for VHGA it is not above 0.25; for FTWC it is not above 0.25.
Take RPLR: the enrichment ratio was not above 0.25.
As to EKAY, the enrichment ratio was not above 0.25.
The figure for FPIV is not above 0.25.
As to SGSG, the enrichment ratio worked out at 8.15.
The figure for TGSN is 8.1; for SGSN it is 13.3; for WDWH it is not above 0.25.
For the variant SESK, the enrichment ratio came to 5.02.
Consider SRSH, for which the enrichment ratio was not above 0.25.
The same measure for SENK: not above 0.25.
Consider KYSC, for which the enrichment ratio is not above 0.25.
For SEFC, the enrichment ratio is 10.4.
With SRSQ, the enrichment ratio was not above 0.25.
Regarding SESH, the enrichment ratio came to 13.1.
The same measure for SETC: 13.2.
For SESQ, the enrichment ratio is 13.9.
The figure for SESC is 18.4.
As for DDSC, the enrichment ratio was not above 0.25.
On to SQSQ, for which the enrichment ratio was 8.8.
For the variant LSYF, the enrichment ratio is 0.698.
The same measure for FERS: not above 0.25.
The same measure for FKHR: not above 0.25; for QKRW: not above 0.25; for TIRN: not above 0.25.
KKEL: the enrichment ratio is not above 0.25.
Consider MLWA, for which the enrichment ratio is not above 0.25.
Regarding HFVY, the enrichment ratio was not above 0.25.
As to GASL, the enrichment ratio amounted to 3.66.
The figure for SETH is 15.6; for SETK it is not above 0.25; for METM it is 4.44.
The same measure for SETG: 9.95.
With SETW, the enrichment ratio turned out to be 3.01.
The figure for KYEC is not above 0.25.
Regarding SETI, the enrichment ratio was found to be 19.9.
The figure for SETM is 18.3.
In the case of SEEC, the enrichment ratio was 15.4.
The figure for SETA is 10.5; for SLEC it is not above 0.25.
The same measure for ICMG: not above 0.25; for NYHW: not above 0.25.
The same measure for EGMK: not above 0.25; for SVFE: not above 0.25; for PKCE: not above 0.25.
As for LWIA, the enrichment ratio was not above 0.25.
Take VVHK: the enrichment ratio was not above 0.25.
The figure for PWSL is not above 0.25; for YMEP it is not above 0.25.
Regarding SEMH, the enrichment ratio was determined as 19.3.
Consider KYMH, for which the enrichment ratio was not above 0.25.
The figure for SASH is 12.2; for SETD it is not above 0.25.
Consider SETS, for which the enrichment ratio was found to be 12.
SETE: the enrichment ratio was 5.75.
As for SANH, the enrichment ratio is not above 0.25.
The same measure for STMH: 8.42; for SASK: not above 0.25; for DGLS: not above 0.25.
For FPTK, the enrichment ratio is not above 0.25.
The same measure for DPHW: not above 0.25.
Consider WDVW, for which the enrichment ratio was not above 0.25.
As for QFAR, the enrichment ratio was not above 0.25.
The same measure for VVQA: not above 0.25; for PSLS: not above 0.25; for WGGY: not above 0.25.
The same measure for ITTH: not above 0.25.
As to DSGI, the enrichment ratio was not above 0.25.
As to NRIH, the enrichment ratio was not above 0.25.
Regarding KAIM, the enrichment ratio is not above 0.25.
As to GCGM, the enrichment ratio was found to be 2.98.
The figure for GATM is 15.3.
The same measure for KATM: not above 0.25; for GSIM: 11.6.
The same measure for GSTM: 6.87; for GAIM: 15.4; for GAPM: not above 0.25.
For the variant GSWM, the enrichment ratio was not above 0.25.
As for GCCK, the enrichment ratio was not above 0.25.
NATM: the enrichment ratio was not above 0.25.
In the case of GCIM, the enrichment ratio came out at 24.5.
Regarding TSES, the enrichment ratio came out at 2.55.
The same measure for SFWK: not above 0.25.
With AMIT, the enrichment ratio is not above 0.25.
The same measure for NCDK: not above 0.25; for DMRV: not above 0.25; for EDCW: not above 0.25.
Turning to MMNP, the enrichment ratio is not above 0.25.
As to DYLI, the enrichment ratio was not above 0.25.
As to MAPM, the enrichment ratio is not above 0.25.
The same measure for FMTM: not above 0.25; for NVIM: not above 0.25; for NIIM: not above 0.25.
The same measure for GGIM: 13.9.
The same measure for GNIM: 13.4.
Regarding YHIM, the enrichment ratio was not above 0.25.
The same measure for GTIM: 2.86; for MATM: 22.6; for GIIM: 1.99.
The figure for GVIM is 19.3; for GVWM it is not above 0.25.
The same measure for VKAK: not above 0.25; for HKPF: not above 0.25.
For the variant EDLF, the enrichment ratio was not above 0.25.
For GLPS, the enrichment ratio was not above 0.25.
Consider PYPA, for which the enrichment ratio is not above 0.25.
The same measure for KRQM: not above 0.25.
Turning to HDQM, the enrichment ratio was not above 0.25.
The figure for YYGF is not above 0.25; for YSDV it is not above 0.25.
